# A selection: hits, their analogues and other compounds. The true share with any hit is near 17%.
# HT1080-NT tox: kills 2HG-producing HT-1080-NT fibrosarcoma cells. HT-1080-NT fibrosarcoma viability, CellTiter-Glo ATP luminescence, 48 h. Potency, µM (top dose mostly 46.1 µM), for inactives: at the highest dose activity, negative = less viability, hits mostly cytotoxic. actives 1.6% (n = 360,000). AID 686970;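 note: NT is the 2HG producing partner of a matched IDH1 knockdown line; 0% = DMSO-treated cells and -100% = media-only wells without cells; nearly all actives have a fitted effect of over 55% in size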
#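 HT-1080-NT; 750 cells/well; 5% FBS RPMI; 48 h compound, 37 degrees C; CellTiter-Glo luminescence; curve fitting and curve-class assignment.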
# HepG2 tox: HepG2 cytotoxicity, counter-screen for TGF-b inhibitors; HepG2 CAGA-GFP viability, ATP luminescence, 18 h; Potency, µM (top dose mostly 46.1 µM), for inactives: at the top dose activity change, negative = cytotoxicity, usual class: cytotoxic; actives 0.76% (n = 410,000)
#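 CellTiter-Glo luminescence gave cytotoxicity after 18 hours at 37 degrees C. The cells were HepG2 CAGA-GFP in 1% FBS DMEM, stimulated with 500 pg/mL TGF-beta after compound addition. %Activity was normalised to no-cell wells (complete cell-killing) and DMSO (no toxicity), and curves were fitted and classified.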
# TGFb inhibitor: inhibitors of TGF-b signaling; HepG2 CAGA-GFP TGF-b/SMAD3 reporter, GFP fluorescence, 18 h; TGF-beta stimulated, 500 pg/mL final; Potency, µM (highest dose often 46.1 µM), without a hit: top-dose activity, negative = inhibition, most hits filed as inhibitors; actives 1.2% (n = 410,000); note: % is set by controls: 0 for no effect and ±100 for the full control effect; nearly all actives have a fitted effect of over 65% in size
#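 First, reporter cells (HEPG2 CAGA-GFP) rested 2 h at 37 degrees C. Next, compounds were pinned in and TGF-beta added to 500 pg/mL final. After 18 h, GFP was imaged per cell and summed per well.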
# DT40 TDP1 no CPT: qHTS for Inhibitors of human tyrosyl-DNA phosphodiesterase 1 (TDP1): qHTS in cells in absence of CPT | DT40 Tdp1-/- hTDP1 cells, no CPT, ATP luminescence, 48 h | Potency, µM (top dose mostly 46.2 µM), for inactives: at the highest dose activity change, negative = growth inhibition, most hits filed as inhibitors | actives 15% (n = 420,000) | AID 686978, 2013; note: % is set by controls: 0 for no effect and ±100 for the full control effect; nearly all actives have a fitted effect of over 55% in size
#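 Stably hTDP1-transfected Tdp1-null chicken DT40 cells were treated with library compounds minus camptothecin and grown for at least 48 hr at 37 °C, after which cellular ATP was quantified by luminescence.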
# HT1080 IDH1KD tx: HT-1080 IDH1 knockdown cell toxicity (counter line) | HT-1080 IDH1 knockdown viability, ATP luminescence, 48 h | actives 2% (n = 360,000) | Potency, µM (doses to about 46.1 µM), for the others: top-dose activity, negative = toxicity, most hits filed as cytotoxic;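 note: 0% = DMSO wells and -100% = cell-free medium wells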
#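 After a 2 h attachment period, IDH1KD HT-1080 cells took pin-transferred compound for 48 h at 37 °C; ATP-based luminescence after 10 min room-temperature reagent incubation reported viability.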
# DT40 TDP1 CPT: DT40-hTDP1 cell growth loss with CPT | chicken DT40 Tdp1-/-;hTDP1 cells + 20 nM CPT, ATP luminescence, 48 h | Potency, µM (doses to about 46.2 µM), for the others: at the top dose activity change, negative = growth inhibition, most hits filed as inhibitors | actives 12% (n = 420,000) | AID 686979; note: % is set by controls: 0 for no effect and ±100 for the full control effect; nearly all actives have a fitted effect of over 55% in size
#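 Cell growth measured by CellTiter-Glo luminescence after a minimum 48 h, 37 C compound exposure with 20 nM CPT in Tdp1-knockout DT40 cells stably expressing hTDP1, seeded 400/well; qHTS titration format.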
# * hit, by the source's call; ? = inconclusive; . = no result given; [ ] = dose if it differs, or a comment. Calls come from the whole dose curve; as a rule, active = well fitted curve in the direction sought with a large enough effect; inconclusive = small, poorly fitted or top-dose-only effect, or another doubt; inactive = no such curve, though single readings can be large; an effect the other way counts as inactive or inconclusive. Potency is the fitted concentration of half-maximal effect.
SMILES,HT1080-NT tox,HepG2 tox,TGFb inhibitor,DT40 TDP1 no CPT,HT1080 IDH1KD tx,DT40 TDP1 CPT
CCc1nc2c(OCc3ccc(C(F)(F)F)cc3)cccn2c1N(C)C(C)=O,14%,-11%,-6%,?,5%,?
CCN(CC)C(=O)c1cc([N+](=O)[O-])cc2c1-c1ccc([N+](=O)[O-])cc1C2=C(C#N)C#N,-13%,-29%,?,16µM*,-4%,0.65µM*
COc1ccc(/C=N/NC(=S)Nc2ccccc2[N+](=O)[O-])cc1O,-26%,-26%,?,4.6µM*,?,6.5µM*
COc1cc(/C=N/N=C(N)N)ccc1OCc1ccccc1Cl,-16%,-102%,?,15µM*,-22%,?
CC1=Nn2c(nc(-c3ccccc3)c2-c2ccccc2)N(CC(N)=O)C(=O)C1,6%,-34%,-1%,12%,17%,12%
O=C(CSc1nc2ccsc2c(=O)n1Cc1ccccc1Cl)NCc1ccc(F)cc1,.,-2%,0%,21µM*,.,16µM*
CSc1ccc(CCNC(=O)c2c(C)nn(-c3ccc(F)cc3)c2-n2cccc2)cc1,.,-18%,?,.,.,.
CCCCN(CCCC)C(=O)/C=C/c1cccc([N+](=O)[O-])c1,5%,1%,-23%,16µM*,0%,?
Cc1ccc(CCS(=O)(=O)c2ccc(C(C)(C)C)cc2)cn1,-16%,-19%,-6%,?,-19%,?
COc1cc2nc(CSc3nc(-c4ccc(F)cc4)cs3)[nH]c(=O)c2cc1OC,10%,0%,21%,?,1%,15µM*
Cc1cccc(OCC(=O)Nc2ccccc2N2CCN(C(=O)C(C)C)CC2)c1C,-1%,-25%,-16%,?,-1%,21µM*
O=c1oc2ccccc2nc1/C=C(O)/C=C\c1ccccc1,0%,-1%,-4%,23µM*,13%,15µM*
CCCCn1c(SCC(=O)N2CCN(c3ccccc3)CC2)nc2ccsc2c1=O,?,-8%,?,?,?,12µM*
CCc1cccc(CC)c1N(COC)C(=O)Cn1c(CC)nc2ccccc21,.,-32%,.,?,.,-18%
CC[C@@H](C)C(C(=O)N1CCN(C(=O)OC(C)(C)C)CC1)n1cc(-c2cn([C@@H](C)C(=O)N3CCN(C(=O)OC(C)(C)C)CC3)nn2)nn1 (stereo partly drawn),-4%,-12%,16%,?,-5%,-12%
COc1ccc(S(=O)(=O)c2cn(C)c3cc(N4CCOCC4)c(F)cc3c2=O)cc1,.,-18%,?,?,.,?
Cc1cnc(C)c(-c2cc(F)cc3c2OC(CNC(=O)Cc2ccccc2C)C3)n1 (stereo not drawn),.,.,.,?,.,2%[9.04 µM]
CCSc1nnc(Cn2c(=O)sc3ccccc32)n1C,1%,-16%,-12%,-14%,6%,13µM*
O=[N+]([O-])c1ccccc1CNCCO,29%,-3%,3%,-19%,12%,-25%
CC1(C(=O)Nc2ccc3c(c2)OCO3)CCN1C(=O)c1ccccc1 (stereo not drawn),8%,-23%,-16%,6%,3%,12%
COc1ccc(/C=C(\C#N)C(=O)NCc2cccnc2)cc1OC,-16%,-5%,5%,?,-14%,?
CCC(=O)Oc1ccc(NC(=O)c2ccc(S(=O)(=O)N3CCCC3)cc2)cc1,-13%,-19%,-7%,21µM*,-23%,?
Cc1ccc(C(=O)N/N=C/c2ccc3c(c2)OCO3)o1,-18%,-38%,-2%,-1%,?,-18%
CCOc1ccc(NC(=O)Cn2c(=O)n(CC(=O)NCc3ccccc3Cl)c(=O)c3sccc32)cc1,.,-12%,2%,-14%,.,4%
CCCCCCCCCC(=O)OCC(CO)OC(=O)CCCCCCCCC (stereo not drawn),.,.,.,5%[4.12 µM],.,0%[4.12 µM]
SMILES,HT1080-NT tox,HepG2 tox,TGFb inhibitor,DT40 TDP1 no CPT,HT1080 IDH1KD tx,DT40 TDP1 CPT
Cc1cc(C(=O)N(C)C)sc1-c1ccccc1,?,-13%,2%,?,7%,-27%
CSc1ccccc1CNc1nc(NCC2CC2)nc2ccsc12,18µM*,11µM*,16µM*,21µM*,21µM*,15µM*
Cc1ccc(-n2nc3c([n+]2[O-])CCc2c-3no[n+]2[O-])cc1,23%,-12%,-6%,16µM*,30%,?
Cc1ccc(NC(=O)c2ccc(F)c(S(=O)(=O)N3CCc4ccccc4C3)c2)cc1F,.,-9%,?,23µM*,.,?
O=C(CNC(=O)c1cccnc1)c1ccc(F)cc1,.,1%,28%,8%,.,-2%
CC(=O)c1ccc(OCCCN2CCCCC2)cc1,0%,0%,0%,-2%,6%,-6%
Cc1ccc(C(=O)NC(=S)N2CCN(C)CC2)cc1,-7%,10µM*,-1%,3%,-3%,-2%
O=C(NCCCn1ccnc1)c1ccc(-c2cccc(C(F)(F)F)c2)o1,-5%,-16%,-15%,?,-20%,?
O=C1CCc2cc(S(=O)(=O)N3CCN(c4cccc(C(F)(F)F)c4)CC3)ccc2N1,-10%,-51%,?,-25%,?,-27%
CCCCn1c(/N=C/c2ccccc2NS(=O)(=O)c2ccc(C)cc2)nc2ccccc21,-19%,-4%,16µM*,23µM*,-24%,?
COc1ccc(C(=O)C(=O)c2ccc(OCCO)cc2)cc1,0%,-4%,-13%,-16%,1%,-18%

# From PubChem BioAssay
